# The list is not random: actives were taken first. Their share in the collection is about 2.4%.
# WRN helicase inh-1 – WRN helicase (human) inhibition. Q14191. WRN helicase unwinding, fluorescent forked duplex, kinetic. Potency, µM (titrated, usually from 114 µM), most hits filed as inhibitors. actives 0.46% (n = 360,000); also: nearly all actives have a fitted effect of over 55% in size
#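 Kinetic red-fluorescence monitoring (525/598 nm) tracks WRN helicase activity after 100 nM fluorophore-quencher forked duplex and 2 mM ATP are added to 20 nM enzyme pretreated 15 min at room temperature with compound.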
# Pol iota inh – blocks human DNA polymerase iota activity | actives 1% (n = 390,000) | AID 588590 | Pol iota fluorescent replication assay, 10 min | Q9UNA4 | Potency, µM (top dose mostly 115 µM), hits mostly inhibitors
#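 Pol iota at 10 nM preincubated 15 min with compounds at room temperature; reaction started with fluorescent substrate, 50 nM final. Fluorescence read kinetically at 0 and 10 min; buffer-only wells as negative control.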
# Pol eta inh-1 – inhibitors of human DNA polymerase eta; Q9Y253; recombinant Pol eta, fluorescent DNA replication assay; Potency, µM (titrated, usually from 114 µM), actives largely listed as inhibitors; actives 1.2% (n = 390,000); AID 588591
#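 Pol eta (10 nM) was preincubated with compounds for 15 min at room temperature, after which fluorescent replication substrate (50 nM final) was added to start the reaction. Fluorescence was read kinetically at 0 and 10 min.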
# Pol beta inh – DNA polymerase beta (human) inhibition; AID 485314; actives 1.3% (n = 340,000); Pol beta primer extension/strand displacement, fluorescence kinetic; P06746; Potency, µM (series often up to 114 µM), most hits filed as inhibitors
#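 Preincubation: enzyme (10 nM) with compound, 15 min, RT. Reaction: substrate added to 50 nM final. Reads: 0 and 10 min. Analysis: normalized, Hill fit.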
# FEN1 inh-1 – blocks human flap endonuclease 1. Recombinant FEN1 flap cleavage, fluorescence, 15 min. Potency, µM (top dose mostly 114 µM), actives largely listed as inhibitors. P39748. actives 0.35% (n = 390,000); also: nearly all actives have a fitted effect of over 65% in size
# Target sequence (P39748 whole entry, looked up): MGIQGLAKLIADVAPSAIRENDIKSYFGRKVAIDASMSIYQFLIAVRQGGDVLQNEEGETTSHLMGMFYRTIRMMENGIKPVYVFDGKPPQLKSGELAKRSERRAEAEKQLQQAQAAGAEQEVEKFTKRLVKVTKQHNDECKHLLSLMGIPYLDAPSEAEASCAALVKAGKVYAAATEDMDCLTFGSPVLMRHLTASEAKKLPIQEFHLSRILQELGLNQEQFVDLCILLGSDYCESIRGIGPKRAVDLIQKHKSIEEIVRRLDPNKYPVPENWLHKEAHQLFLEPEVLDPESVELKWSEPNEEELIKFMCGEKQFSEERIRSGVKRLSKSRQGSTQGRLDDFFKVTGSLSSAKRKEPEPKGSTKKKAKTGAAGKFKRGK
#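 Potency values derive from four-parameter Hill fits of normalized qHTS data. The reaction used 10 nM FEN1 preincubated 15 min at room temperature with compound, then 50 nM DNA substrate, read at 0 and 15 min.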
# Pol kappa inh-1 – DNA polymerase kappa (human) inhibition; purified Pol kappa, fluorescent DNA synthesis assay, 10 min; Potency, µM (doses to about 107 µM), usual class: inhibitors; actives 0.53% (n = 400,000)
#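 Activity was followed as the change in fluorescence between reads at 0 and 10 min after starting the reaction with 50 nM substrate. Beforehand, 10 nM polymerase had been preincubated with compound for 15 min at room temperature.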
# BAZ2B inh – inhibits human BAZ2B bromodomain, hit validation. shares compounds with Pol kappa inh-1. AlphaScreen BAZ2B / biotin-H3K14Ac peptide displacement. Potency, µM, usual class: inhibitors. actives 100% (n = 25); calls by dose curve
# BAZ2B bead ctr – AlphaScreen signal interference, BAZ2B hit counter-screen; AlphaScreen biotin-His6 peptide bead counterscreen, signal decrease; AID 588859; shares compounds with Pol kappa inh-1; 25 tested, under 10 active; Potency, µM (top dose mostly 57.1 µM), most hits filed as inhibitors;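 active = clear concentration-dependent signal drop in the bead assay lacking the target, so a primary-screen artifact; inconclusive = weak, partial or single-dose response; inactive = no response, so a real primary hit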
# PGK validate – blocks T. brucei phosphoglycerate kinase. shares compounds with Pol kappa inh-1. TbPGK coupled GAPDH assay, Kinase-Glo luminescence. Potency, µM (series often up to 57.5 µM), actives largely listed as inhibitors. actives 79% (n = 500). AID 686980; also: nearly all actives have a fitted effect of over 65% in size
# Target sequence (P07378 whole entry, looked up): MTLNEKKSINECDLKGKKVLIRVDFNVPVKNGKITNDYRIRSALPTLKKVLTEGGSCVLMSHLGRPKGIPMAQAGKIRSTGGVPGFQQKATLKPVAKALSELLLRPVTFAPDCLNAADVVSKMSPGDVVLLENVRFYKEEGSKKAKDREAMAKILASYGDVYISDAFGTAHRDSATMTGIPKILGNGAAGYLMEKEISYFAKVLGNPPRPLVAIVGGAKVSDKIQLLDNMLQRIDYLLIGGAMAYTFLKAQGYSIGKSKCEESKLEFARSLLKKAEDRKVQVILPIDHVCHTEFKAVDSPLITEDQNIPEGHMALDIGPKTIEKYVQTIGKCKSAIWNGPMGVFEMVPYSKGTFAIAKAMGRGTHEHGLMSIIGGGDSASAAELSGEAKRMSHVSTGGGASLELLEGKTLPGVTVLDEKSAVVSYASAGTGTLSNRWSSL
# POLI cherry-pick – Confirm cherry-picked inhibitors of human polymerase iota | actives 77% (n = 1,500) | AID 720496 | shares compounds with Pol kappa inh-1 | Potency, µM, most hits filed as inhibitors | Pol iota primer extension, TAMRA/BHQ fluorescence
# Pol kappa inh-2 – Pol kappa (human) inhibition, cherry-pick confirmation; shares compounds with Pol eta inh-1; purified Pol-kappa, fluorescent strand-displacement substrate; Potency, µM, hits mostly inhibitors; actives 76% (n = 920)
# Pol eta inh-2 – confirmation of human DNA polymerase eta inhibitors | shares compounds with Pol eta inh-1 | actives 64% (n = 2,600) | Potency, µM, most hits filed as inhibitors | Pol eta primer extension, TAMRA/BHQ fluorescence, 10 min
# FEN1 inh-2 – FEN1 inhibition, cherry-pick retest; shares compounds with FEN1 inh-1; FEN1 flap cleavage, TAMRA/BHQ2 fluorogenic DNA substrate; Potency, µM, hits mostly inhibitors; actives 79% (n = 880); AID 720498; also: nearly all actives have a fitted effect of over 60% in size
# WRN helicase inh-2 – WRN helicase inhibition, cherry-pick retest | shares compounds with WRN helicase inh-1 | WRN helicase DNA unwinding, fluorescence kinetic | Potency, µM (series often up to 57.1 µM), most hits filed as inhibitors | actives 63% (n = 610); also: nearly all actives have a fitted effect of over 65% in size
# TO DNA binding – DNA binding via thiazole orange displacement; shares compounds with WRN helicase inh-1; thiazole orange DNA binding displacement, fluorescence; Potency, µM (doses to about 57.1 µM), hits mostly inhibitors; actives 10% (n = 610); AID 720499;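 also: drop in dye fluorescence marks compound binding to DNA; nearly all actives have a fitted effect of over 60% in size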
# BLM counter – blocks human BLM helicase in WRN counterscreen. AID 720503. actives 60% (n = 610). Recombinant BLM helicase DNA unwinding, red fluorescence. Potency, µM (top dose mostly 57.1 µM), hits mostly inhibitors. shares compounds with WRN helicase inh-1; also: nearly all actives have a fitted effect of over 60% in size
# Hits are given with their value; n = inactive; u = inconclusive; x = no result shown; ! = not active in a repeat; [ ] = remark or other dose. Unless noted, calls follow the shape of the dose curve; as a rule, active = well fitted curve in the direction sought with a large enough effect; inconclusive = small, poorly fitted or top-dose-only effect, or another doubt; inactive = no such curve, though single readings can be large; an effect the other way counts as inactive or inconclusive.
SMILES,WRN helicase inh-1,Pol iota inh,Pol eta inh-1,Pol beta inh,FEN1 inh-1,Pol kappa inh-1,POLI cherry-pick,Pol eta inh-2,FEN1 inh-2,others
CCOC(=O)c1c(/N=C/c2c(O)n(-c3ccccc3F)c(=S)[nH]c2=O)sc2c1CCCC2,u,u,n,n,n,n,x,x,x,
CN(C)c1ccc(/C=C2/C(=O)NC(=O)N(CCc3ccc(F)cc3)C2=O)cc1,n,n,n,n,n,n,x,x,x,
Cc1cc(C)cc(N2C(=O)NC(=O)/C(=C\c3cccn3-c3ccccc3)C2=O)c1,u,u,n,n,n,n,x,x,x,
O=C1NC(=S)NC(=O)C1=Cc1cccn1-c1ccc(O)cc1,44.7µM,2.24µM,3.55µM,25.1µM,35.5µM,17.8µM,7.52,6.01,75.7,PGK validate=16.3µM
COc1ccc(N=Cc2c(O)n(-c3ccc(C)cc3)c(=O)[nH]c2=O)cc1,n,n,n,n,n,n,x,x,x,
C[C@H](NC(=O)[C@@H](N)Cc1ccc(O)cc1)C(=O)NCC(=O)N(C)[C@@H](Cc1ccccc1)C(=O)NCCO,x,x,x,x,x,n[19.4 µM],x,x,x,
CC(=O)CC(c1ccccc1)c1c(O)c2ccccc2oc1=O (stereo not given),n,u,n,n,n,n,x,x,x,
CC(=O)CC(c1ccccc1)c1c(O)c2cccc(O)c2oc1=O (stereo not given),x,x,x,x,x,n,x,x,x,
CC(C)CS(=O)(=O)C1=NN2C(=N)/C(=C\c3ccc(OC(=O)c4ccco4)cc3)C(=O)N=C2S1,u,14.1µM,20µM,44.7µM,n,u,75.2,23.9,u,
CC(N)(COP(=O)(O)Oc1ccccc1)C(=O)O (stereo not given),x,x,x,x,x,n[19.4 µM],x,x,x,
O=C1NC(=O)N(c2cccc(Cl)c2)C(=O)/C1=C\c1ccc(Sc2nc3ccccc3[nH]2)o1,89.1µM,u,17.8µM,31.6µM,44.7µM,22.4µM,75.2,26.9,u,
COc1ccc(CN2C(=O)NC(=O)/C(=C/c3ccc([N+](=O)[O-])s3)C2=O)cc1,39.8µM,u,14.1µM,22.4µM,14.1µM,22.4µM,23.8,5.36,16.9,
CN1CCN(C(=O)COc2ccc(S(=O)(=O)Nc3ccc(F)cc3)cc2)CC1,n,n,n,n,n,n,x,x,x,
C#CCOC(C(=O)OCCN(C)C)(c1ccccc1)c1ccccc1,x,x,x,x,x,n[19.4 µM],x,x,x,
CC[n+]1c(/C=C/C=C/c2ccc(N(C)C)cc2)sc2ccccc21,56.2µM,n,u,n,50.1µM,n,x,x,37.9,PGK validate=u
OC[C@H]1OC(O)C[C@@H](O)[C@@H]1O (stereo not given in full),n,u,n,x,n,n,x,x,x,
C=Cc1cc(OC)c2c(c1)c(=O)oc1c2cc(OC)c2c(O)ccc(C3OC(C)C(O)C(C)(O)C3O)c21 (stereo not given),10µM,2.5µM,1.4µM,x,1.3µM,4µM,4.7,11,1.7,
CC1OC(O[C@H]2C[C@@H](O)[C@]3(CO)[C@@H]4C(CC[C@]3(O)C2)[C@@]2(O)CC[C@H](C3=CC(=O)OC3)[C@@]2(C)C[C@H]4O)C(O)C(O)C1O (stereo not given in full),x,x,x,x,x,n[19.4 µM],x,x,x,
O=C(Cc1cc(=O)oc2cc(O)ccc12)NN=Cc1ccc(N(CCCl)CCCl)cc1,u,u,15.8µM,x,31.6µM,u,u,u,37.9,
CN1C(=O)C(=Cc2ccc(Sc3ccccc3)o2)C(=O)N(C)C1=S,u,u,45µM,x,n,u,u,38,85,Pol kappa inh-2=17
O=[N+]([O-])c1cc(S(=O)(=O)c2ccc(O)c([N+](=O)[O-])c2)ccc1O,u,17.8µM,2.82µM,11.2µM,u,44.7µM,59.7,30.1,x,Pol kappa inh-2=6.7;WRN helicase inh-2=19.2µM;TO DNA binding=n;BLM counter=u
CN(C)[C@@H]1C(=O)C(C(N)=O)=C(O)[C@@]2(O)C(=O)C3=C(O)c4c(O)cccc4[C@@](C)(O)[C@H]3[C@H](O)[C@@H]12,20µM,u,3.98µM,2.82µM,11.2µM!,2.82µM,9.47,26.9,75.7,Pol kappa inh-2=8.44;WRN helicase inh-2=17.1µM;TO DNA binding=u;BLM counter=13.6µM
Cc1ccc(-n2c(=O)[nH]c3ccc(Br)cc3c2=O)cc1,x,n,n,n,n,n,x,x,x,
O=C(CSc1nc(-c2ccc(F)cc2)nc2c1Cc1ccccc1O2)Nc1cccc(C(=O)O)c1,u,5.6µM,10µM,2.8µM,u,8.9µM,3.4,76,27,BAZ2B inh=28;BAZ2B bead ctr=n;PGK validate=1.6µM
C=CCn1c(CSc2ccccc2[N+](=O)[O-])n[nH]c1=S,40µM,8.9µM,13µM,10µM,u,50µM,53,24,76,
Cc1ccc2c(C)c3ccc4ccccc4c3c[n+]2c1,n[11.6 µM],79µM,u,x,8.9µM,40µM,27,x,6.7,Pol kappa inh-2=4.7
O=C1NC(=O)N(CCc2ccc(F)cc2)C(=O)/C1=C/c1ccco1,35.5µM,12.6µM,20µM,3.16µM,u,u,67,47.8,75.7,PGK validate=8.19µM
CC[n+]1c(-c2ccccc2)c2cc(N)ccc2c2ccc(N)cc21,2.99µM,39.8µM,4.47µM,x,12.6µM,20µM,15,u,16.9,Pol kappa inh-2=9.47

# Bioassay records (PubChem)
